Source: PubChem BioAssay (National Center for Advancing Translational Sciences (NCATS))
In the library only some 3.4% were active in any assay of this set; here they are far more common.
RE007 growth inh: qHTS Assay for Inhibitors of the HIV-1 protein Vpr. hit rate 0.21% among 360,000. Potency, µM (top dose mostly 92.2 µM), for inactives: top-dose activity change, negative = less growth, most hits filed as inhibitors. S. pombe RE007 Vpr strain, BacTiter-Glo ATP luminescence, 24 h; active = well fitted falling curve with a large enough effect; inconclusive = small, poorly fitted or top-dose-only effect; inactive = no such curve, though single readings can be large or run the other way; also: nearly all actives have a fitted effect of over 50% in size
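Fission yeast strain RE007, carrying one chromosomally integrated HIV-1 vpr copy, was seeded at OD 0.01 in PMG+AL medium with 23 nL pinned compound. After 24 h at 30 °C and 99% humidity, viability was read by BacTiter-Glo luminescence.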
Sm TGR block: qHTS Assay for the Inhibitors of Schistosoma Mansoni Peroxiredoxins. purified TGR, DTNB reduction, TNB absorbance 405 nm. Potency, µM (series often up to 114 µM), inactives show at the top dose activity change, negative = inhibition, actives largely listed as inhibitors. hit rate 3% among 360,000; also: nearly all actives have a fitted effect of over 60% in size
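Kinetic colorimetric format: TGR-catalysed, NADPH-driven DTNB reduction monitored via TNB absorbance. Enzyme dispensed at 20 nM; compound exposure 15 min at room temperature before reaction start.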
AmpC detergent: qHTS Inhibitors of AmpC Beta-Lactamase (assay with detergent). AID 485294, 2010. P00811. hit rate 0.041% among 370,000. AmpC hydrolysis of nitrocefin, absorbance 480 nm, 0.01% Triton. Potency, µM (titrated, usually from 114 µM), without a hit: top-dose activity change, negative = inhibition, actives largely listed as inhibitors;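 also: 0% = no-compound wells and -100% = no-enzyme wells; nearly all actives have a fitted effect of over 25% in size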
Target sequence (P00811 whole entry, looked up): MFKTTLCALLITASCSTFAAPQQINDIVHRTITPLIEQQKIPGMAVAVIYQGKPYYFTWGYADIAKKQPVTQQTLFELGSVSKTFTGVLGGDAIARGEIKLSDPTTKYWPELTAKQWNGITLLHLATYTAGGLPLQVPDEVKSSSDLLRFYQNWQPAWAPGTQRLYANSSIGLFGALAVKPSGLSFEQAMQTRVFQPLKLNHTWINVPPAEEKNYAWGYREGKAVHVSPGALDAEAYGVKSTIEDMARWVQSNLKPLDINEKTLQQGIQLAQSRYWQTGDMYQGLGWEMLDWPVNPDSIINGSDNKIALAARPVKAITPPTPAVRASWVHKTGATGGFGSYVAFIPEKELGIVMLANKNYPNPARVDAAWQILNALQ
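AmpC (5.3 nM in the dispensed reagent) in 20 mM phosphate pH 7.0 with 0.01% (detergent screen) or 0.0001% Triton X-100 was preincubated with compounds for 15 min at room temperature. Nitrocefin was then added from an 800 uM solution, and hydrolysis was followed at 480 nm.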
AmpC no deterg: qHTS Inhibitors of AmpC Beta-Lactamase (assay without detergent); P00811; AmpC nitrocefin hydrolysis, absorbance 480 nm, 0.0001% Triton; Potency, µM (titrated, usually from 57.1 µM), without a hit: at the top dose activity change, negative = inhibition, usual class: inhibitors; hit rate 0.52% among 330,000; AID 485341, 2010;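 also: plate controls were no compound for no effect and no enzyme for full effect; nearly all actives have a fitted effect of over 20% in size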
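20 mM phosphate pH 7.0 + 0.01% (detergent screen) or 0.0001% Triton X-100; 5.3 nM AmpC reagent; cpd preinc 15 min RT; nitrocefin (800 uM stock) to start; A480 q20 s × 4 min; Activity was normalised to no-enzyme and no-compound control wells.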
FBPA Giardia inh: qHTS Assay for Inhibitors of Fructose-1,6-bisphosphate Aldolase from Giardia Lamblia | A8B2U2 | purified Giardia FBPA | Potency, µM (highest dose often 59.6 µM), without a hit: at the top dose activity, negative = inhibition, usual class: inhibitors | hit rate 0.71% among 290,000 | AID 2451, 2010; also: nearly all actives have a fitted effect of over 55% in size
Target sequence (A8B2U2 whole entry, looked up): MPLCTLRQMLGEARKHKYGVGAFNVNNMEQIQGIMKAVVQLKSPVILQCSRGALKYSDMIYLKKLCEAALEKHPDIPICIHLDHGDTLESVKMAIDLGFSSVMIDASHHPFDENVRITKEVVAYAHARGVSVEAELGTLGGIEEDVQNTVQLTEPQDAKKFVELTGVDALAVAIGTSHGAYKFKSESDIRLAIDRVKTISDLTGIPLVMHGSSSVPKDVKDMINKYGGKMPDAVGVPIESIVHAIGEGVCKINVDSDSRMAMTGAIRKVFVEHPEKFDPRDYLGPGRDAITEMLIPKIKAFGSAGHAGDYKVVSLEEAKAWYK
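Giardia FBPA (40 nM reagent) was preincubated 10 min at RT with compound (up to 57.5 uM final), then substrate plus GAPDH/TPI/NAD/arsenate coupling system with diaphorase/resazurin was added; resorufin fluorescence (525/598 nm) was read after 20 min.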
An asterisk follows results filed as active; ? = inconclusive; . = no result shown; [ ] = remark or other dose. Unless noted, calls follow the shape of the dose curve; as a rule, active = well fitted curve in the direction sought with a large enough effect; inconclusive = small, poorly fitted or top-dose-only effect, or another doubt; inactive = no such curve, though single readings can be large; an effect the other way counts as inactive or inconclusive. Unless noted, % is scaled to controls: 0 for no effect and ±100 for the full control effect; potency is read from the fitted curve at half-maximal effect.

SMILES | RE007 growth inh | Sm TGR block | AmpC detergent | AmpC no deterg | FBPA Giardia inh
CCOC(=O)C1(CCOc2ccccc2)CCN(Cc2ccncc2)CC1 | -10% | 28µM* | 1% | -13% | -1%
COCCCN1C(=O)c2ccc(C(=O)NCc3ccco3)cc2C1=O | -6% | 28µM* | ? | -11% | 0%
CCN(CC)C(=O)[C@H]1C[C@H](CC(=O)NCCCOC)C(=O)N2CCc3c([nH]c4cc(-c5ccco5)ccc34)[C@]12C | 3% | . | . | 259% | .
Cc1ccc(CNC(=O)c2c(Nc3c(C)cccc3C)sc(C(=O)c3ccccc3)c2N)cc1 | . | -35% | 7% | . | .
NS(=O)(=O)c1cccc(NC(=O)COC(=O)C2CCCCC2)c1 | 0% | -1% | -7% | -23% | 7%
COc1ccc(C(=O)n2nc(-c3ccco3)nc2N)cc1 | -13% | 32µM* | 5% | -16% | 24%
CC(C)CC1C(C#N)=C(N)Oc2n[nH]c(-c3cccs3)c21 (centres undefined) | -10% | 7% | ? | -23% | -23%
CN(C)c1ccc(NC(=O)c2ccc([N+](=O)[O-])cc2Cl)cc1 | 6% | 0% | 100µM* | -14% | -3%
CNC(=S)N(Cc1ccc2c(c1)OCO2)C1CC(=O)N(c2ccc(F)cc2)C1=O (centres undefined) | 3% | 2% | ? | -17% | -5%
CCN(C(=O)COC(=O)c1nc2nc(C)cc(C)n2n1)C1CCCCC1 | -2% | 3% | -13% | -7% | .
CCOC(=O)c1ccc(N2C(=O)CC(N3CCOCC3)C2=O)cc1 (centres undefined) | 35µM* | ? | -9% | -4% | 3%
COC(=O)c1ccc(OC(=O)CS(=O)c2ccccc2[N+](=O)[O-])cc1 (centres undefined) | -28% | 22µM* | 2% | -18% | -7%
CCN(CC)c1ccc(N=Cc2ccccc2[N+](=O)[O-])cc1 | ? | ? | ? | -23% | ?
O=C(COC(=O)C(c1ccccc1)c1ccccc1)NCc1ccco1 | 2% | 40µM* | 0% | -8% | -4%
CC(=O)N1CCN(C(=O)c2ccc(-c3cccc(C(F)(F)F)c3)o2)CC1 | -26% | 32µM* | ? | 50% | .
CCSc1ncc(Cl)c(C(=O)Nc2ccccc2)n1 | -15% | -10% | -3% | -11% | 5%
c1ccc(-c2ccc(C3CCCN3)cc2)cc1 (centres undefined) | 2% | ? | 2% | 3% | 4%
Cc1cc(C)c(Cn2c(C)c(CNCc3ccccc3C)c(C(=O)O)c2C)c(C)c1 | . | -22% | 18% | . | .
COc1ccccc1/C=c1\sc2nc(-c3ccco3)nn2c1=O | -8% | 11µM* | ? | -32% | -10%
O=C(c1ccc(NS(=O)(=O)c2ccc(F)cc2)cc1)N1CCC1 | 7% | -11% | -7% | -5% | .
Cc1ccc(C)c(NC(=O)CSc2nc(N)c(NC(=O)c3cccs3)c(=O)[nH]2)c1 | 13% | -14% | -17% | 14µM* | 1%
CC(=O)c1cccc(OCc2cc(C(=O)N(C)CCC3CCOCC3)no2)c1 | 10% | 2.2µM* | ? | 45% | 8%
O=C(CN1C(=O)CCn2nc(-c3ccccc3)cc21)NCc1ccc(F)cc1 | . | 12% | 18% | . | .
Cc1nc(CCNC(=O)CC2C(=O)NCCN2Cc2ccoc2)nc2c1CCCC2 (centres undefined) | 6% | 28µM* | 2% | 15% | -4%
CCc1nc2ccc(C(=O)Nc3cccc(NS(C)(=O)=O)c3)cn2c1N(CC)Cc1cccc(Br)c1 | -8% | . | . | . | .
SMILES | RE007 growth inh | Sm TGR block | AmpC detergent | AmpC no deterg | FBPA Giardia inh
OCC1(CC2CCCCO2)CCN(Cc2nc3ccccc3[nH]2)CC1 (centres undefined) | -1% | 0% | 2% | -6% | 6%
O=C(NC1CCCCCC1)C1c2ccccc2C(=O)N1Cc1cccs1 (centres undefined) | -8% | -16% | ? | -37% | 3%
O=C(N/N=C/c1ccc(O)c(O)c1)c1cccc(S(=O)(=O)N2CCCCC2)c1 | 6% | -14% | 4% | 14µM* | -17%
COc1ccc(NC(=O)c2c(NCc3ccc(C)o3)sc3c2CCC(C)C3)c(OC)c1 (centres undefined) | . | 28µM* | 17% | . | .
O=c1cc(-c2ccccc2)ss1 | -5% | . | . | . | .
Cc1cccc(NC(=O)c2cc(Cl)nc3ccccc23)n1 | -6% | 16% | 6% | -25% | -4%
O=C(O)/C(=C\c1ccco1)NC(=O)c1ccco1 | 29% | ? | ? | -9% | -3%
O=C(Nc1ccc2c(c1)OCO2)NC1(C(F)(F)F)Oc2ccccc2O1 | -1%[3.69 µM] | 35µM* | ? | -35% | ?
COc1cccc(CN(C)C(=O)c2cc(-c3ccc(OC)c(OC)c3)nc3ccccc23)c1 | -11% | 0% | -3% | -22% | .
O=c1cc(CO)oc(C(Nc2ccccn2)c2cccc(F)c2)c1O (centres undefined) | 1% | 2.8µM* | ? | 40µM* | ?
CC(C)(C)c1ccc(C(=O)Nc2ccc(NC(=O)c3ccc(Cl)c(Cl)c3)cc2)cc1 | . | 2% | -5% | . | .
Cc1ccc(N/C(C(Cl)=C(Cl)Cl)=C(/Cl)[N+](=O)[O-])c(C)c1 | 0% | 7.9µM* | -17% | -34% | -19%
CS(=O)(=O)N(CC(=O)Nc1ccc2c(c1)OCO2)Cc1ccc(Cl)cc1 | -1% | -3% | 1% | 0.28µM* | 0%
